Source: PubChem BioAssay (NCI)
About 83,000 compounds went through this panel and 20% of them were active in at least one assay; those are over-represented in the sample as a whole.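 Negative percent growth values reflect cell death: -40 means 40% of the cells present at the start died, and -100 means all died.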 Active and inactive are the calls of the source. How the source made its calls: active means growth percent below 10; inactive means the rest.

What was measured:
Assay in all cases: NCI-60 one-dose screen, 48 h (100 = growth as untreated, 0 = no growth, -100 = all killed)
BT-549 breast = conditions: 10 µM unless noted
MDA-MB-435 melanoma = conditions: 10 µM unless noted
SW-620 colon = conditions: 10 µM unless noted
MCF7 breast = conditions: 10 µM
HCT-116 colon = conditions: 10 µM unless noted
HCC-2998 colon = conditions: 10 µM unless noted
KM12 colon = conditions: 10 µM unless noted

Measured: growth

CCOC(=O)c1ccc(N=Cc2sc(=O)[nH]c2O)cc1
inactive: BT-549 breast 101% | MDA-MB-435 melanoma 103% | SW-620 colon 100% | MCF7 breast 92% | HCT-116 colon 107% | HCC-2998 colon 101% | KM12 colon 103%

COc1ccc(CCN2C(=O)CCSC2=S)cc1
inactive: BT-549 breast 96.3% | SW-620 colon 21.9% | MCF7 breast 16.2% | HCT-116 colon 17.1% | HCC-2998 colon 106%
active: MDA-MB-435 melanoma 4.04% | KM12 colon 0.314%

COc1ccc(CCN2C(=O)/C(=C/c3ccc(C4Oc5ccccc5C5CC(c6cccc(OC)c6)=NN54)cc3)SC2=S)cc1 (stereo unspecified)
inactive: BT-549 breast 108% | MDA-MB-435 melanoma 104% | SW-620 colon 98.4% | MCF7 breast 93% | HCT-116 colon 102% | HCC-2998 colon 98.6% | KM12 colon 105%

O=CCCCC(O)C=O (stereo unspecified)
inactive: BT-549 breast 112% | MDA-MB-435 melanoma 105% | SW-620 colon 96.9% | MCF7 breast 98.9% | HCT-116 colon 109% | HCC-2998 colon 105% | KM12 colon 103%

COc1cc(C(C)n2cc(-c3ccccc3)nn2)ccc1OC1CCCC1 (stereo unspecified)
inactive: BT-549 breast 69.1% | MDA-MB-435 melanoma 65.4% | SW-620 colon 74.7% | MCF7 breast 48.1% | HCT-116 colon 52.3% | HCC-2998 colon 70.4% | KM12 colon 71.8%

CCn1c(Cc2ccccc2Nc2c(Cl)cccc2Cl)nnc1SCC(=O)NN1C(=O)/C(=C/c2cccc(OC)c2OC)SC1=S
inactive: BT-549 breast 109% | MDA-MB-435 melanoma 103% | SW-620 colon 106% | MCF7 breast 99.1% | HCT-116 colon 109% | HCC-2998 colon 115% | KM12 colon 102%

Nc1ccc(-c2nc3cc(Oc4ccc(Oc5ccc6[nH]c(-c7ccc(N)cc7)nc6c5)cc4)ccc3[nH]2)cc1
inactive: BT-549 breast 105% | MDA-MB-435 melanoma 109% | SW-620 colon 98.4% | MCF7 breast 85.1% | HCT-116 colon 97% | HCC-2998 colon 106% | KM12 colon 104%

COC(=O)/C(=C\c1c(C)[nH]c2ccccc12)S(=O)(=O)c1ccccc1
active: MCF7 breast 6.71% | HCC-2998 colon 5.21% | KM12 colon -13.2%
inactive: BT-549 breast 29.8% | MDA-MB-435 melanoma 13.9% | SW-620 colon 30.4% | HCT-116 colon 29.5%

O=[N+]([O-])c1cc2c(ccc3occc32)o1
active: MDA-MB-435 melanoma -75.1% | MCF7 breast 9.95% | HCT-116 colon 7.94%
inactive: BT-549 breast 22% | SW-620 colon 27.6% | HCC-2998 colon 10.9% | KM12 colon 28.6%

COc1ccc(/C=C2\N=C(c3ccccc3)N(c3ccc(-c4nc5ccc(C)cc5s4)cc3)C2=O)cc1
inactive: BT-549 breast 92.8% | MDA-MB-435 melanoma 86.9% | SW-620 colon 101% | MCF7 breast 77.1% | HCT-116 colon 85.9% | HCC-2998 colon 96% | KM12 colon 72.1%

Cc1ccc(Cn2c(N3CCC(C(=O)NCc4cccs4)CC3)nc3ccccc32)cc1
inactive: BT-549 breast 75% | MDA-MB-435 melanoma 90% | SW-620 colon 93.6% | MCF7 breast 95.2% | HCT-116 colon 58.1% | HCC-2998 colon 90.1% | KM12 colon 54.8%

COc1ccc(C2=C(c3cccc(OC)c3)C(=O)c3ccc(C)nc3C2=O)cc1
inactive: BT-549 breast 57.5% | MDA-MB-435 melanoma 32.2% | SW-620 colon 23.6% | MCF7 breast 23.7% | HCT-116 colon 11.2% | HCC-2998 colon 84.6% | KM12 colon 28.6%

NC1(N2SC(S)=C3CCCC=C32)CCCCC1
inactive: BT-549 breast 118% | MDA-MB-435 melanoma 107% | SW-620 colon 99.3% | MCF7 breast 95.4% | HCT-116 colon 98.4% | HCC-2998 colon 101% | KM12 colon 102%

CCCCCCCCCCCCCCn1cc(C2=C(c3coc4ccc(OC)cc34)C(=O)NC2=O)c2ccccc21
inactive: BT-549 breast 91.1% | MDA-MB-435 melanoma 97.6% | SW-620 colon 89.2% | MCF7 breast 88.5% | HCT-116 colon 78% | HCC-2998 colon 104% | KM12 colon 98%

CC1=C(C(=O)OCC2CCN(C(=O)OC(C)(C)C)CC2)[C@H](c2cccc(C#N)c2)C2=C(CC(C)(C)CC2=O)N1
inactive: BT-549 breast 65% | MDA-MB-435 melanoma 50.3% | SW-620 colon 37.2% | MCF7 breast 40.8% | HCT-116 colon 26.9% | HCC-2998 colon 70.8% | KM12 colon 42.4%

CNCCNc1nc2ccccc2c2c(=O)c3cccc(C)c3sc12
active: MDA-MB-435 melanoma 6.07% | SW-620 colon -62.4% | MCF7 breast -66.1% | HCT-116 colon -91.4% | HCC-2998 colon -43.2% | KM12 colon -29.9%
inactive: BT-549 breast 76.4%

COc1cc(C(=O)NN=C2c3ccccc3-c3ccccc32)cc(OC)c1OC
inactive: BT-549 breast 43.3% | SW-620 colon 19.5% | MCF7 breast 11.9% | HCT-116 colon 20.4% | HCC-2998 colon 77.9% | KM12 colon 29.3%
active: MDA-MB-435 melanoma -22.6%

CC(=O)Nc1nc2c(s1)CCc1c-2cn(S(=O)(=O)c2ccccc2)c1-c1ccccc1
inactive: BT-549 breast 97.7% | MDA-MB-435 melanoma 59.7% | SW-620 colon 79.5% | MCF7 breast 54.2% | HCT-116 colon 57.9% | HCC-2998 colon 80.4% | KM12 colon 54.9%
